The target in test [1] is Mitogen-activated protein kinase 3 (Homo sapiens) (UniProt P27361). The following applies: at 1 µM.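 Also: values are mean percent inhibition of MAPK3.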
For test [2], the target named is SRSF protein kinase 3 (Homo sapiens) (UniProt Q9UPE1). The following applies: at 0.1 µM.
For test [3] the target is unchanged. The conditions noted are these: at 1 µM.
The target in test [4] is Mitogen-activated protein kinase 14 (Homo sapiens) (UniProt Q16539). The conditions noted are these: at 0.1 µM.
Mitogen-activated protein kinase 14 (Homo sapiens), sequence (Q16539 whole entry): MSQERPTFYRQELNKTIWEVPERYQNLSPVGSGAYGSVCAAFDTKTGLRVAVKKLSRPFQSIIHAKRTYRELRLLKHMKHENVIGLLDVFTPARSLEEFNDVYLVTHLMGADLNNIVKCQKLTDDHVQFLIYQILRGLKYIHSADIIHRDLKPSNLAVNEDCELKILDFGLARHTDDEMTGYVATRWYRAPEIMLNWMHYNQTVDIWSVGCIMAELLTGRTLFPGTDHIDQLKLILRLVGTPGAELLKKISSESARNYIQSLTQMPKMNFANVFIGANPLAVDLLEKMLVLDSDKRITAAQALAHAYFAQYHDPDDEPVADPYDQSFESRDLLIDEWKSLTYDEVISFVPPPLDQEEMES
The target is the same in test [5]. The conditions noted are these: at 1 µM.
The target in test [6] is Mitogen-activated protein kinase 11 (Homo sapiens) (UniProt Q15759). The following applies: at 0.1 µM.
Mitogen-activated protein kinase 11 (Homo sapiens), sequence (Q15759 whole entry): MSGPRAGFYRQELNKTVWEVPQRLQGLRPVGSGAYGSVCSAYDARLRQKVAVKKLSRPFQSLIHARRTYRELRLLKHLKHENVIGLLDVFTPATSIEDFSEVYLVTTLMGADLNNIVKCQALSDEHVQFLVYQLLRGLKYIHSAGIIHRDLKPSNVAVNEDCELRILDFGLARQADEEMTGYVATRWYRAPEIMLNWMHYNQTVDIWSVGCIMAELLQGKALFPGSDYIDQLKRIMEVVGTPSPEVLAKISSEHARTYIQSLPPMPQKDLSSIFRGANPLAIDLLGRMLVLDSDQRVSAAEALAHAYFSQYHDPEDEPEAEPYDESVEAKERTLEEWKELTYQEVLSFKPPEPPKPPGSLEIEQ
For test [7] the target is unchanged. The following applies: at 1 µM.
Test [8] deals with T1, Mitogen-activated protein kinase 13 (Homo sapiens) (UniProt O15264).
T1 sequence (whole entry): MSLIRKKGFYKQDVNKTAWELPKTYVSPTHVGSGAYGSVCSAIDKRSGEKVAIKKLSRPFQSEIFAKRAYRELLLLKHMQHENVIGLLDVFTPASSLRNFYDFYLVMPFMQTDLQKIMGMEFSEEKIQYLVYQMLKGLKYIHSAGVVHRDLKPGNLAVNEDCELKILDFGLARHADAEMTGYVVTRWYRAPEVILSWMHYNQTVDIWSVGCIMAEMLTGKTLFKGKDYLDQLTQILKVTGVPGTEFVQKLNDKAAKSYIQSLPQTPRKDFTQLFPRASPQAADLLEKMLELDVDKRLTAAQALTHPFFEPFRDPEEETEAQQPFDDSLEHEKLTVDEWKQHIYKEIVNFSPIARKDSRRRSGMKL
The following applies: at 0.1 µM.

The target in test [9] is T1, Mitogen-activated protein kinase 13 (Homo sapiens). The conditions noted are these: at 1 µM.
Test [10] has as its target T2, Mitogen-activated protein kinase 12 (Homo sapiens) (UniProt P53778).
T2 sequence (whole entry): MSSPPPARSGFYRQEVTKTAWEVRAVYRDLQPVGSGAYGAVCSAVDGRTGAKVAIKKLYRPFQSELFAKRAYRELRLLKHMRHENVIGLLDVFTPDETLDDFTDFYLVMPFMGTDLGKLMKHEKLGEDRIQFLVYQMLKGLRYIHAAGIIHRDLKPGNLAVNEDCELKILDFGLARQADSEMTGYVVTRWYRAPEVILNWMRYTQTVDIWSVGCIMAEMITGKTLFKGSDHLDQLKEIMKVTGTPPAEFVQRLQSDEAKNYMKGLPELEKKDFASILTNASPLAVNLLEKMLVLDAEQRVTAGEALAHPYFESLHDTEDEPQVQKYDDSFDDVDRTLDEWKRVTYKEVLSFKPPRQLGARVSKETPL
The following applies: at 0.1 µM.

Test [11] has as its target T2, Mitogen-activated protein kinase 12 (Homo sapiens). The following applies: at 1 µM.
The target of test [12] is SRSF protein kinase 1 (Homo sapiens) (UniProt Q96SB4). The following applies: at 0.1 µM.
SRSF protein kinase 1 (Homo sapiens), sequence (Q96SB4 whole entry): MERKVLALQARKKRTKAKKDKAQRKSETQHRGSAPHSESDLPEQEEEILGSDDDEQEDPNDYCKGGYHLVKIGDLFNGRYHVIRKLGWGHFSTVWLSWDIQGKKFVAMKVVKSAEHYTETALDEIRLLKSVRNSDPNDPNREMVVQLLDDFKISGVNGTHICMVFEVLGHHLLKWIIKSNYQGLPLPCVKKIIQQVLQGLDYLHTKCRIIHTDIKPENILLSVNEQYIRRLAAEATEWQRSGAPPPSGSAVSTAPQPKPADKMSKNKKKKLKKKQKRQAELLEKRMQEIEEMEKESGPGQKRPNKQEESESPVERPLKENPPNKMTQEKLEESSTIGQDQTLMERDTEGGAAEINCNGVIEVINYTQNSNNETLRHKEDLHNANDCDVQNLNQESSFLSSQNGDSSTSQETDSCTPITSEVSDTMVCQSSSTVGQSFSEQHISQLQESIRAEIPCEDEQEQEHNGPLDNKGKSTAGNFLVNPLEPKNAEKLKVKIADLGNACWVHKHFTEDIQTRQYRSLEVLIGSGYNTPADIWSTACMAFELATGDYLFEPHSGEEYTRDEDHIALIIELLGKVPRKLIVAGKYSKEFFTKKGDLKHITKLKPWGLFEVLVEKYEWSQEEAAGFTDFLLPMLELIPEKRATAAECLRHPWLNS
Test [13] shares this target. The following applies: at 1 µM.
Test [14] deals with Phosphatidylinositol 4,5-bisphosphate 3-kinase catalytic subunit alpha isoform (Homo sapiens) (UniProt P42336). The conditions noted are these: at 0.1 µM.
Phosphatidylinositol 4,5-bisphosphate 3-kinase catalytic subunit alpha isoform (Homo sapiens), sequence (P42336 whole entry, canonical isoform): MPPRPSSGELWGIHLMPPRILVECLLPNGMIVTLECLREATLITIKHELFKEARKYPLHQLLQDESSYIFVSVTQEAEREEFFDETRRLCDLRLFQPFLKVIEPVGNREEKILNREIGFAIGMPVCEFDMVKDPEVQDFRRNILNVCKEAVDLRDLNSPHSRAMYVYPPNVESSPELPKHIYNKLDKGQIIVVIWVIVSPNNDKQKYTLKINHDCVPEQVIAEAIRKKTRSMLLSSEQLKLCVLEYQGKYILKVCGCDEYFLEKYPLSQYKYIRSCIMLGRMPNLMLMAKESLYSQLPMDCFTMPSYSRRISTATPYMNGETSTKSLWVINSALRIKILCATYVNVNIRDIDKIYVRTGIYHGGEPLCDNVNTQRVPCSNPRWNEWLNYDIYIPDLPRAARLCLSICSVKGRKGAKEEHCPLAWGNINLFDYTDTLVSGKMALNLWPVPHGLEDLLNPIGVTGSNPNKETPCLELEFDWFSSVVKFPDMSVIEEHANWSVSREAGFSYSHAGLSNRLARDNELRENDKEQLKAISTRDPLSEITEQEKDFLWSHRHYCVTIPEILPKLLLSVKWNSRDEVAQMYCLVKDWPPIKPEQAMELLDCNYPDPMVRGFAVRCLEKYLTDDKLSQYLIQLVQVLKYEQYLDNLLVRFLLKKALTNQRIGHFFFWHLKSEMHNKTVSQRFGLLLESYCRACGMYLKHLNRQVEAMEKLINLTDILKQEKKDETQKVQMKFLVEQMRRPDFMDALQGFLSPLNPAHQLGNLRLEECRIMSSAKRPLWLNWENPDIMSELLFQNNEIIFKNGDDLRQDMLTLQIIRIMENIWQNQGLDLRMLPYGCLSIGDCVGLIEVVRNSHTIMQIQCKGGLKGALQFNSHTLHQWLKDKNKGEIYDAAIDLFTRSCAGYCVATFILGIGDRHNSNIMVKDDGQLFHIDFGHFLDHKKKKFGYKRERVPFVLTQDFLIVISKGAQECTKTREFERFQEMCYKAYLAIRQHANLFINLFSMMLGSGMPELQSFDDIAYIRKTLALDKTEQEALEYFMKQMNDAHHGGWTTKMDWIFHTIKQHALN
The target is the same in test [15]. The conditions noted are these: at 1 µM.
Test [16] has as its target T3, Phosphatidylinositol 4,5-bisphosphate 3-kinase catalytic subunit delta isoform (Homo sapiens) (UniProt O00329).
T3 sequence (whole entry): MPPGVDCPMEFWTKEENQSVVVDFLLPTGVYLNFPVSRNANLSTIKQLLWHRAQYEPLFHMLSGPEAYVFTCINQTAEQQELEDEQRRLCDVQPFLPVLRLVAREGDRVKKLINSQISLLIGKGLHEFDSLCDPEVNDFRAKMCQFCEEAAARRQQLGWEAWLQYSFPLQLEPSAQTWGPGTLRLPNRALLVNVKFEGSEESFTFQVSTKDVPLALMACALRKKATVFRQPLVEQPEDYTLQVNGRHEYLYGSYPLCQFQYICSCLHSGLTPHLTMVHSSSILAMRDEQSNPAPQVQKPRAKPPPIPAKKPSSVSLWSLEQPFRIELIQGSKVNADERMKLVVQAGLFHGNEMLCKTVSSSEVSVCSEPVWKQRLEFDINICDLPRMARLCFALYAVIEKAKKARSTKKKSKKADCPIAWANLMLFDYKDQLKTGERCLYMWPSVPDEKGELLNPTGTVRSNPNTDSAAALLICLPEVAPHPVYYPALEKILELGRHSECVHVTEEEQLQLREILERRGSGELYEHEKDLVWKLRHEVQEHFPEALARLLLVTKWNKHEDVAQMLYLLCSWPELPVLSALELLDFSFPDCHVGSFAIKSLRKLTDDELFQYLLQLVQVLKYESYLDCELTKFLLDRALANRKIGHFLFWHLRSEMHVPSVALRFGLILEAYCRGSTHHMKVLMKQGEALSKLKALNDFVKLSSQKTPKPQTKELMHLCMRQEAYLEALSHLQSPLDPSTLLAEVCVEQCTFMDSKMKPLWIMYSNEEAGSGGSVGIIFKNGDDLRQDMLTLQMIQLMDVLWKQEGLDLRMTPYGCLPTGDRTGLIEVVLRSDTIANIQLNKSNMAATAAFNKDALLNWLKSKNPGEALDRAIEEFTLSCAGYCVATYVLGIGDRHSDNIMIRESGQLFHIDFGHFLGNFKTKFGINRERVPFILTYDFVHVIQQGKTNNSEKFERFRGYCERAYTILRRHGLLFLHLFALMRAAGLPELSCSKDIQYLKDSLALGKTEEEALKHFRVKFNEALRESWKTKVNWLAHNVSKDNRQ
The following applies: at 0.1 µM.

The target in test [17] is T3, Phosphatidylinositol 4,5-bisphosphate 3-kinase catalytic subunit delta isoform (Homo sapiens). The conditions noted are these: at 1 µM.
Test [18] addresses Phosphatidylinositol 4-kinase beta (Homo sapiens) (UniProt Q9UBF8). The conditions noted are these: at 0.1 µM.
Test [19] shares this target. The conditions noted are these: at 1 µM.
Test [20] addresses Sphingosine kinase 1 (Homo sapiens) (UniProt Q9NYA1). The following applies: at 0.1 µM.

Phosphatidylinositol 4-kinase beta (Homo sapiens), sequence (Q9UBF8 2-816 limits assumed): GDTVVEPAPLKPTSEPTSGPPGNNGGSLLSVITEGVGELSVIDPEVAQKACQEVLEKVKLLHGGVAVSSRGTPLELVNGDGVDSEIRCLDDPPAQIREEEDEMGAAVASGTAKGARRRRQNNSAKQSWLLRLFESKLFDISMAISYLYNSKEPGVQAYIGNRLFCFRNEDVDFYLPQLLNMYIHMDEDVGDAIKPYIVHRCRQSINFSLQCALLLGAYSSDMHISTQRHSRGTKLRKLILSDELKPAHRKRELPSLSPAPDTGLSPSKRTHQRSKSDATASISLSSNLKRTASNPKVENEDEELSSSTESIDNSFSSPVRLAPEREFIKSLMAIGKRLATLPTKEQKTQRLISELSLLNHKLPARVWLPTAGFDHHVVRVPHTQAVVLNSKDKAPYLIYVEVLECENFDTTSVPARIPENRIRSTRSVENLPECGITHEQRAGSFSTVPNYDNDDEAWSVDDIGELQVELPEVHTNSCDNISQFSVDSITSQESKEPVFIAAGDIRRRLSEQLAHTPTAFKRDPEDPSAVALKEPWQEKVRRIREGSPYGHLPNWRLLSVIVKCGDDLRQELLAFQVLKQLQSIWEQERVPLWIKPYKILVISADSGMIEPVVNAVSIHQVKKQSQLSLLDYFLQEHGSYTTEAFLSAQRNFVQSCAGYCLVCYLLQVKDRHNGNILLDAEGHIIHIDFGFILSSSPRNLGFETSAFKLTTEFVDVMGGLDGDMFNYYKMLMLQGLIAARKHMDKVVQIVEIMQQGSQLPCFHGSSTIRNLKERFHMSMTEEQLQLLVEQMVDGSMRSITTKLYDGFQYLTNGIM
SRSF protein kinase 3 (Homo sapiens), sequence (Q9UPE1 whole entry): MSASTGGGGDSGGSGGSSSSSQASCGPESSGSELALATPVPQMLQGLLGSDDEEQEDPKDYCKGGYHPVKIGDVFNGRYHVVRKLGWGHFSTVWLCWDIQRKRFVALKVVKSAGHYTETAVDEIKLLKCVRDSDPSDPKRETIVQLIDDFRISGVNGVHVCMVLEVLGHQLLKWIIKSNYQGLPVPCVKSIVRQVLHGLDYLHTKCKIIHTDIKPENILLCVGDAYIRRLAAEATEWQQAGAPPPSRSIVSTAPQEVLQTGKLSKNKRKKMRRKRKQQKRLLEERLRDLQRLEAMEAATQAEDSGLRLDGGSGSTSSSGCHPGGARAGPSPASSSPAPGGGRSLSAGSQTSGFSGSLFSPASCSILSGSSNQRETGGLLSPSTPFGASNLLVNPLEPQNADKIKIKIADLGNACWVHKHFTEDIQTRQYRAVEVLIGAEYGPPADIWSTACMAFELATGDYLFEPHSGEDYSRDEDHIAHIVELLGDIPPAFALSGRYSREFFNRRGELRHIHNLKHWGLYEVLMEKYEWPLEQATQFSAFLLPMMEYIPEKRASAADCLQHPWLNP
Mitogen-activated protein kinase 3 (Homo sapiens), sequence (P27361 whole entry): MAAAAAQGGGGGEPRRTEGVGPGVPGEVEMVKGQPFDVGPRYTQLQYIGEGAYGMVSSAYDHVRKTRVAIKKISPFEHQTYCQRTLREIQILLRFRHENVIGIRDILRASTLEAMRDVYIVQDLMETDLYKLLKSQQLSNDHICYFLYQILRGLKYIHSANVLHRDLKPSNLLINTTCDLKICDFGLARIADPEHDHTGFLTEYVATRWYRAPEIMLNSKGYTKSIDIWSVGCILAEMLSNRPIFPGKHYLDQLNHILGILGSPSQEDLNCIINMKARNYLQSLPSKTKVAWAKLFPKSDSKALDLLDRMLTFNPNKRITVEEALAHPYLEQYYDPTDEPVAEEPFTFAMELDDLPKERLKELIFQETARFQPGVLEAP
Sphingosine kinase 1 (Homo sapiens), sequence (Q9NYA1 whole entry): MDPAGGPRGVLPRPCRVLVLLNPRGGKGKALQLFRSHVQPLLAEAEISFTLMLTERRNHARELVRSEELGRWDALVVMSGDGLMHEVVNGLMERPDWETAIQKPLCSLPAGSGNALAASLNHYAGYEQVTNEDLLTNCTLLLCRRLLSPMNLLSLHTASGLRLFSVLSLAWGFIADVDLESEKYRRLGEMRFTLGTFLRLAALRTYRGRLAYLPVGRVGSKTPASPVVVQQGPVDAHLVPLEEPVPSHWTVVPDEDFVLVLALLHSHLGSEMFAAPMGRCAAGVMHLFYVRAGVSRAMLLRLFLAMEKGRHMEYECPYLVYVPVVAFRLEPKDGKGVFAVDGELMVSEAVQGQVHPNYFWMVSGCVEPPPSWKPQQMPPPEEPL

Regarding `Cc1cc(-c2ccccn2)cc(C)c1/C=C/c1cncc(-c2nn[nH]n2)c1`, the inhibition in [1] is 3.69%; in [2], -0.25%; in [3], -1.02%; in [4], 7.59%; in [5] it was 12.9%; in test [6], 3.45%. The inhibition in test [7] is 1.89%; in test [8], 4.85%; in test [9], 4.9%; in test [10], 3.27%; in [11], 5.02%; in test [12] it was -3.94%. The inhibition is -5.12% in test [13]; 3.8% in test [14]; 3.72% in test [15]; 0.41% in [16]; -0.48% in test [17]; -1.8% in [18]. For the same molecule, the values for the inhibition in test [19] and in test [20] were 0.81% and 0.97%, respectively.
In the case of `CC(C)c1ccc(Nc2nccc(-c3cnn4ncccc34)n2)cc1`, the inhibition was 3% in test [1]; -1.04% in test [2]; 0.7% in test [3]; -1.86% in [4]; 28.2% in test [5]; 2.54% in test [6]. Also, the inhibition in test [7] was 5.44%; in test [8] it was 1.62%; in test [9], 5.42%; in test [10], -0.84%; in test [11] it was 4.14%; in test [12], -1.68%. Moreover, the inhibition in [13] is -0.8%; in test [14], 1.41%; in test [15], 4.52%; in [16], 2.45%; in test [17] it was 6.78%; in [18] it was 2.86%. For the same molecule, the inhibition in test [19] worked out at 3.34%; in test [20] it was 4.11%.
In the case of `CCn1c(-c2nonc2N)nc2c(C#CC(C)(C)O)nc(OCCNC)cc21`, the inhibition in [1] is 4.08%; in test [2] it was 0.05%; in test [3] it was -0.46%; in [4], 6.16%; in test [5] it was 7.38%; in test [6], 2.05%. Further, the inhibition in [7] is 2.15%; in [8], 4.59%; in test [9], 5.13%; in test [10], 3.83%; in test [11] it was 6.39%; in test [12] it was -3.96%. The inhibition was -2.97% in test [13]; 5.21% in test [14]; 4.34% in [15]; 1.6% in test [16]; 1.55% in test [17]; -2.53% in test [18]. Further, the inhibition in test [19] is 3.94%; in test [20], -1.43%.
Take `NS(=O)(=O)c1ccc(N/N=C2\C(=O)Nc3ccc(Cl)cc32)cc1`: the inhibition in test [1] is 4.54%; in test [2], -0.26%; in test [3], 0.76%; in [4], 0.03%; in test [5], 4.11%; in test [6], 3.71%. The inhibition was 5.91% in test [7]; 1.25% in [8]; 3.33% in [9]; 0.26% in [10]; 2.14% in test [11]; -1.45% in test [12]. Further, the inhibition in [13] amounted to 0.49%; in test [14], 2.11%; in [15], 2.12%; in test [16] it was 0.01%; in test [17], 0.13%; in test [18], 5.17%. The inhibition is -1.54% in test [19] and 0.4% in test [20].
Consider `NC(=O)c1sc(-n2cnc3ccccc32)cc1OCc1ccccc1Br`, for which the inhibition was 4.22% in test [1]; -0.27% in test [2]; -0.72% in test [3]; 8.45% in test [4]; 23.1% in test [5]; 1.2% in test [6]. The inhibition is 4.68% in test [7]; 4.65% in test [8]; 5.08% in test [9]; 3.45% in [10]; 5.59% in test [11]; -3.49% in [12]. Also, the inhibition in test [13] is -2.38%; in [14] it was 4.02%; in [15], 4.31%; in test [16], 2.31%; in [17], 4.24%; in test [18], 0.67%. Also, the inhibition in test [19] was -1.28%; in test [20], 1.25%.
As for `CCS(=O)(=O)c1ccc(OC)c(Nc2ncc(-c3cccc(OC)c3)o2)c1`, the inhibition in test [1] is -2.17%; in [2], 0.87%; in test [3], 0.2%; in [4], 4.78%; in [5], 7.73%; in test [6], 1.06%. For the same molecule, the inhibition in [7] is 5.17%; in test [8] it was 1.24%; in test [9], 4.76%; in test [10] it was -4.79%; in test [11], 2.08%; in test [12], -1.9%. Further, the inhibition is -1.28% in test [13]; 1.81% in test [14]; 2% in test [15]; 3.48% in test [16]; 3.98% in test [17]; 3.39% in [18]. Also, the inhibition in test [19] is -0.15%; in test [20], -0.07%.
For the molecule `COc1cc2ncn(-c3cc(OCc4ccccc4S(C)(=O)=O)c(C#N)s3)c2cc1OC`, the inhibition came to 4.78% in test [1]; 0.72% in test [2]; 1.49% in [3]; 4.48% in [4]; 8.47% in [5]; 2.79% in [6]. In addition, the inhibition in test [7] is 6.97%; in test [8], 1.05%; in test [9], 3.85%; in [10], 0.36%; in [11], 2.63%; in test [12] it was -1.91%. Further, the inhibition in [13] is -1.66%; in [14], 3.16%; in [15] it was 3.95%; in test [16], 2.67%; in [17], 3.41%; in test [18], -5.13%. In addition, the inhibition in test [19] is -1.46%; in test [20], 0.08%.

For the origin of these results see ChEMBL document CHEMBL1961873, “Compounds: GSK PKIS; Assays: Nanosyn kinase panel” (2012).
